Compounds with a hit are over-represented: about 21% of the library has one in this group of screens.
Shiga toxin inh: A qHTS for Small Molecule Inhibitors of Shiga Toxin. hit rate 9.2% among 290,000. Vero cells, Shiga toxin protein synthesis inhibition reporter. inhibition, % at 38.7 µM. AID 2315, 2010; in the data active = inhibition mostly above about 28%, no sharp cut-off; inactive = mostly below about 43%
CHX counter: Cycloheximide Counterscreen for Small Molecule Inhibitors of Shiga Toxin | hit rate 12% among 300,000 | cell reporter, cycloheximide protein synthesis inhibition counterscreen | max response, %; in the data active = max response mostly above about 13%, no sharp cut-off; inactive = mostly below about 14%; note: read at 38.3 µM for the half of the compounds with a filed dose
Pf growth 96h: Primary qHTS for delayed death inhibitors of the malarial parasite plastid, 96 hour incubation | P. falciparum luciferase reporter growth, 96 h | hit rate 6.9% among 320,000 | Potency, µM (doses to about 28.7 µM), actives largely listed as inhibitors | AID 504834, 2011
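Delayed-death screen, second-generation endpoint: infected erythrocytes, 2% hematocrit, 0.05% parasitemia final; 96 hours at 37 C, 5% CO2; luciferase detection reagent; luminescence decrease equals reduced growth.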
Pf growth 48h: Primary qHTS for delayed death inhibitors of the malarial parasite plastid, 48 hour incubation. P. falciparum luciferase growth in erythrocytes, 48 h. Potency, µM (top dose mostly 28.7 µM), usual class: inhibitors. hit rate 5.9% among 310,000. AID 504832, 2011
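Compounds are pin-transferred into medium, infected erythrocytes (2% hematocrit, 0.1% parasitemia final) are added, and plates sit one parasite generation at 37 C in 5% CO2. Detection reagent is then added and luminescence measured.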
AMA1 RON2 block: qHTS for Inhibitors of AMA1-RON; Towards Development of Antimalarial Drug Lead: Primary Screen | Plasmodium falciparum AMA1 (3D7) - RON2 peptide interaction | AlphaScreen AMA1-biotinylated RON2 peptide binding | Potency, µM (doses to about 58.2 µM), usual class: inhibitors | hit rate 0.2% among 360,000 | AID 720542, 2013; note: nearly all actives have a fitted effect of over 45% in size
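AMA1 (3D7) with his tag at 25 nM final met compounds first, then biotinylated RON2 peptide at 25 nM; detection used donor plus acceptor beads, 10 µg/mL apiece, read by AlphaScreen after 30 min at room temperature.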
HCV inhibitor: qHTS Assay for Inhibitors of Hepatitis C Virus (HCV); Potency, µM (top dose mostly 41.8 µM), most hits filed as inhibitors; AID 651820, 2012; Huh7.5.1 HCVcc-Cre infection, luciferase reporter, 44 h; hit rate 3.4% among 340,000
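Reporter virus HCVcc-Cre (~0.5 moi) infects cells exposed to compound; seeding density 1,000 cells/well with 4 h settling beforehand. Luminescence, 15 sec read, taken 44 h post-infection following a 15 min RT substrate incubation.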
A number is an active result; – = inactive; ? = inconclusive; · = no result shown; [ ] = another dose, or the depositor's remark. Unless noted, calls come from the whole dose curve; as a rule, active = well fitted curve in the direction sought with a large enough effect; inconclusive = small, poorly fitted or top-dose-only effect, or another doubt; inactive = no such curve, though single readings can be large; an effect the other way counts as inactive or inconclusive.

SMILES	Shiga toxin inh	CHX counter	Pf growth 96h	Pf growth 48h	AMA1 RON2 block	HCV inhibitor
Cc1ccc2oc(=O)c(/C=C(\O)c3sc(C)nc3C)nc2c1	–	–	10.4µM	?	–	–
O=C(CC1C(=O)N(c2ccc(Cl)cc2)C(=S)N1CCc1ccncc1)Nc1ccc(F)cc1 (configuration not stated)	–	–	?	?	–	–
Cc1ccc(NC(=O)C2(C)CCN2Cc2cccc3c2OCO3)cc1O (configuration not stated)	·	·	·	·	–	·
CN(C)c1ccc(N=Cc2cccn2C)cc1	107	85	?	–	22µM	?
N#C/C(=C/c1ccc(OC(=O)c2ccc(Br)s2)cc1)c1nc2ccccc2[nH]1	·	·	·	·	–	–
O=C(CCCCCNC(=O)c1ccccc1)N/N=C/c1ccc(F)cc1	–	–	?	13.1µM	–	–
Cc1cccc(/C=N\N=C\c2cccc(C)c2)c1	·	53.1	7.38µM	?	–	–
Cc1cccnc1NC(=O)c1cc2ccccc2oc1=O	114.7	30.2	–	–	–	?
COc1ccc(NC(=O)C2CCCN(C(=O)Nc3ccc(OC)cc3)C2)cc1 (configuration not stated)	–	–	10µM	–	–	–
C#CCSc1nc(-c2cccs2)ccc1C#N	–	–	–	–	–	4.47µM
COc1ccc2nc(/N=C/c3cccc(OC)c3O)sc2c1	–	26	–	–	–	–
COc1cc(-c2[nH]ncc2CN2CCSCC2)cc(OC)c1OC	–	–	?	?	–	?
COc1ccc(-c2ccc(CN3C(C)C(=O)N(Cc4cn(CCC5OCCO5)nn4)CCS3(=O)=O)cc2)cc1OC (configuration not stated)	·	·	·	·	–	·
O=C(c1cccc(F)c1)N1CCN(C(=O)C2CC2)CC1	–	–	0.33µM	–	–	–
Cn1nc(-c2ccc(C(=O)NC3CCCCC3)cc2)c2ccccc2c1=O	–	–	–	5.2µM	–	–
CCCCN(C)c1c(C)nc2ccc(C(=O)N(C)CCN(C)C)cn12	·	·	·	·	–	·
O=S(=O)(c1cccs1)N1CN(Cc2ccc(F)cc2)c2nc3ccccc3nc21	–	–	–	?	–	–
Cc1cccc(/C(N)=N/OC(=O)C23CC4CC(CC(C4)C2)C3)c1	83.6	42.4	?	?	–	–
O=C(O)Cc1sc(Nc2cccc3ccccc23)nc1-c1ccccc1	·	·	?	?	–	–
Cc1ccc(SCC(=O)Nc2cccc(-c3nnc(-c4ccco4)o3)c2)cc1	56	21	–	–	–	–
OC(c1ccc(F)cc1)c1nc(-c2cc3ccccc3o2)cs1 (configuration not stated)	·	·	·	·	–	·
O=C(NCc1cccnc1)C12CC3CC(CC(Cl)(C3)C1)C2	16	–	?	?	–	–
CC(=O)c1ccc(N2CCN(C(=O)c3ccc(-c4ccccc4)cc3)CC2)cc1	–	–	?	–	–	–
CSc1nc(S(C)(=O)=O)nc2[nH]c(=O)[nH]c12	·	·	·	·	–	–
O=c1[nH]c(SCC2CCCCO2)nc2ccccc12 (configuration not stated)	81	24	–	–	–	–
SMILES	Shiga toxin inh	CHX counter	Pf growth 96h	Pf growth 48h	AMA1 RON2 block	HCV inhibitor
COc1cccc(N2CCN(C(=O)c3cccc(N4C(=O)NC5CC4(C)Oc4c(OC)cccc45)c3)CC2)c1 (configuration not stated)	–	–	–	?	–	–
CCCCCCSc1ccc(-c2nc3ccc(C)cn3c2NCc2ccccc2)cc1OC	·	·	4.7µM	5.2µM	–	–
O=C(Nc1ccc(F)cc1)C(c1ccnc2ccccc12)N1CCN(CC(=O)N2CCCC2)CC1 (configuration not stated)	·	·	·	·	–	·
COc1cccc(CNC(=O)CCSCc2ccccc2F)c1	–	–	?	–	–	–
Cn1nc(C2CC2)cc1NC(=O)C1(C)CCN1C(=O)CCc1ccccc1 (configuration not stated)	·	·	·	·	–	·
O=C(c1ccccc1Oc1ccccc1)N1CCN(c2ccccc2)CC1	–	–	15µM	?	–	–
O=C(NCCCCc1ccccc1)C1CC(c2ccccc2C(F)(F)F)=NO1 (configuration not stated)	–	–	–	–	–	?
COc1ccc(-c2csc(NC(=O)CN3C(=O)C4CCCCC4C3=O)n2)c(OC)c1 (configuration not stated)	·	·	?	–	–	11µM
O=C(CSc1ncn[nH]1)c1ccccc1	52	–	–	–	–	–
COc1ccc(CN2C(=O)C(CC(C)C)Nc3ncnc(N4CCN(c5ccccc5)CC4)c32)cc1 (configuration not stated)	·	·	12µM	2.6µM	–	?
C=CCN(c1ccc(C(=O)Nc2ccc3c(c2)OCO3)cc1)S(C)(=O)=O	–	13.3	–	?	–	–
OC1OC[C@H](O)[C@@H](O)[C@@H]1O (some centres not stated)	–	–	·	·	·	·
CC(Cc1cccs1)NC(=S)Nc1ccccc1 (configuration not stated)	40	18	–	–	–	?
COc1ccc(CN2C(=O)C(CC(C)C)Nc3ncnc(N4CCOCC4)c32)cc1 (configuration not stated)	·	·	?	?	–	–
CCOC(=O)[C@]12CCCC=C1N(CCC1=CCCCC1)C(=O)[C@H](CC(=O)NCC1CCCCC1)C2	·	·	·	·	–	·
O=C(CSc1ccc(-c2cccc([N+](=O)[O-])c2)nn1)N1CCCCCC1	–	19	?	–	–	?
CCOP(=O)(OCC)C(NC(=O)Nc1ccc(C)c(Cl)c1)c1ccccc1 (configuration not stated)	–	–	15µM	?	–	–
COc1cc(OC)cc(-c2sc3ccc(OC)cc3c2C#CC(C)(C)O)c1	·	·	?	?	–	?
Nc1cc2c3c(cccc3c1)C(=O)N(CCN1CCCC1)C2=O	–	–	5.86µM	11.7µM	–	10µM
CN(C)c1ccc(/C=C/c2c([N+](=O)[O-])c(=O)n(C)c(=O)n2C)cc1	–	–	–	–	–	–
CCCN(C(=O)C1CCN(S(=O)(=O)c2ccc(OC)c(OC)c2)CC1)C1CCS(=O)(=O)C1 (configuration not stated)	·	·	–	?	–	–
COc1cc(/C=C(\NC(=O)c2cc(OC)c(OC)c(OC)c2)C(=O)NC(C(=O)O)c2ccccc2)cc(OC)c1OC (configuration not stated)	–	–	13.1µM	–	–	–
COc1cc(CN2C[C@@H](CO)O[C@@H](n3cnc4c(NCC(C)C)ncnc43)C2)cc(OC)c1OC	·	·	·	·	–	·
CCOC(=O)c1sc2nc(C)cc(C)c2c1NC(=O)c1ccco1	–	–	–	–	–	–
COc1ccc(C(=O)N(CC2CCCO2)C(C(=O)NC2CCCC2)c2ccc(Cl)cc2)cc1OC (configuration not stated)	–	–	6.6µM	12µM	–	–
CCc1ccccc1NC(=O)C1CCCN(c2ncnc3onc(-c4ccc(F)cc4)c23)C1 (configuration not stated)	–	–	?	?	–	–

Compound activity: PubChem, National Center for Advancing Translational Sciences (NCATS)
